SNCA viab count – GF-AFC viability counterscreen for inhibitors of alpha-synuclein gene (SNCA) expression. Potency, µM (doses to about 57.1 µM), usual class: cytotoxic. HEK-293-SNCA-luc viability, GF-AFC fluorescence, 24 h. 0.12% of 150,000 active. AID 1671193, 2021; further: nearly all actives have a fitted effect of over 30% in size
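HEK-293-SNCA-luc cells (1500/well) plated 24 h, then exposed 24 h to a dilution series; GF-AFC added 30 min at 37C, fluorescence 405/540 nm; normalised to medium-only and DMSO wells, Hill fit.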
IP6K1 inhibitor – Primary qHTS assay for small molecule inhibitors of Inositol hexaphosphate kinase 1 (IP6K1); Inositol hexakisphosphate kinase 1 (Homo sapiens), Q92551; 0.81% of 140,000 active; IP6K1 kinase, ADP-Glo luminescence, 2 h; active compounds read low; activity change, % (series mostly up to about 58 µM); AID 1645851, 2021; in the data active means activity change below about -25%
Target sequence (Q92551 whole entry, looked up): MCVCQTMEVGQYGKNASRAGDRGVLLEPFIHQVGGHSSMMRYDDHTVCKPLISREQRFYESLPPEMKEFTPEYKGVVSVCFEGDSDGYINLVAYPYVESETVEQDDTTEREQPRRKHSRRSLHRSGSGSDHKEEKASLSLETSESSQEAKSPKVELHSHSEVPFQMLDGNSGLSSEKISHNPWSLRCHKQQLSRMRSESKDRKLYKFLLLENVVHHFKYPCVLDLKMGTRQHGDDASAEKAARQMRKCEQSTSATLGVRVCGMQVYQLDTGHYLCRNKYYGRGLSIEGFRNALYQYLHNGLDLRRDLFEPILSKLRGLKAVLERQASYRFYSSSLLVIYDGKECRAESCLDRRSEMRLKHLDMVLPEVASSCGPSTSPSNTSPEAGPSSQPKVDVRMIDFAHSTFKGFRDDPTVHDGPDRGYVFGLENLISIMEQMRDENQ
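ADP-Glo luminescence measures ADP made by human IP6K1 during a 2 h RT reaction with ATP/IP6 (mix at 1.3 mM/130 uM); top library doses 57.5 and 19.1 uM final.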
SNCA expr inh – Primary qHTS assay for inhibitors of alpha-synuclein gene (SNCA) expression; HEK-293 SNCA-luciferase knock-in, luminescence, 24 h; 0.17% of 140,000 active; AID 1671194, 2021; Potency, µM (highest dose often 57.2 µM), hits mostly inhibitors; further: nearly all actives have a fitted effect of over 45% in size
KDM5B inhibitor – Primary screen for KDM5B Histone Demethylases FDH-coupled qHTS. AID 1347165, 2019. Potency, µM (top dose mostly 57.7 µM), actives largely listed as inhibitors. Lysine-specific demethylase 5B (Homo sapiens), Q9UGL1. KDM5B demethylase, FDH-coupled NADH fluorescence (FDH is formaldehyde dehydrogenase). 2.6% of 220,000 active; further: nearly all actives have a fitted effect of over 70% in size
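Compound dilutions met 200 nM (final) KDM5BΔAP for 10 min at room temperature before substrate addition. The substrate mix held 12.5 µM H3K4me3 with cofactors 25 µM α-ketoglutarate and 50 µM Fe²⁺. NADH signal gain over 30 min defined activity.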
Hits are given with their value; - = inactive; ? = inconclusive; . = no result shown; ! = repeats disagree; [ ] = dose if it differs, or a comment. Most compounds without a hit are left out; they make up all but 2.9% or so of the library. Unless noted, the call rests on the fitted dose curve; in most records, active means well fitted curve in the direction sought with a large enough effect; inconclusive means small, poorly fitted or top-dose-only effect, or another doubt; inactive means no such curve, though single readings can be large; an effect the other way counts as inactive or inconclusive.

SMILES | SNCA viab count | IP6K1 inhibitor | SNCA expr inh | KDM5B inhibitor
O=c1c2cc(-c3ccc(F)cc3)nn2ccn1CC(O)c1ccc(F)cc1 (centres undefined) | - | - | - | 20µM
CCc1ccc(CN(C)CC(=O)N(C)c2c(N)n(Cc3ccccc3)c(=O)[nH]c2=O)cc1 | . | . | . | -
COc1cc(N2CCC(N3CCN(C)CC3)CC2)ccc1Nc1ncnc(Nc2ccccc2S(=O)(=O)C(C)C)n1 | ? | - | ? | .
Cn1ncc2c(C(=O)NCCc3ccc(Cl)cc3)cc(-c3ccc(Cl)cc3)nc21 | - | - | ? | ?
Cc1noc(C)c1-c1nccc2c(=O)cc(-c3ccccn3)oc12 | - | - | - | 28.2µM
O=C(NCCc1ccncc1)c1ccc(-c2nnc3ccc(NC(=O)C4CCC4)cn23)cc1 | - | - | - | 28µM
O=c1c(-c2ccc(O)cc2)coc2cc(OC3O[C@H](CO)[C@H](O)[C@H](O)[C@H]3O)cc(O)c12 (some centres undefined) | - | . | 5.41µM | .
N#Cc1ccc(CN2CCC(c3nc4ccc(F)cc4c(=O)[nH]3)CC2)cc1 | - | - | - | -
Cc1cccc(-c2nocc2CCC(=O)N2CCN(c3cccc(C)c3)CC2)c1 | - | - | - | -
C=C1/C(=C/C=C2\CCC[C@]3(C)[C@@H]([C@H](C)/C=C/C(=O)C4CC4)CC[C@@H]23)C[C@@H](O)C[C@@H]1O | 24µM | - | . | .
COC(=O)c1cc(-c2ccc(Cl)cc2)on1 | . | . | . | -
O=C1NCCCCCCN(Cc2ccc(F)c(F)c2)[C@H]2CCC[C@@H]12 | - | - | - | 12.6µM
CC(C)c1noc(-c2ccn3c(CNC(=O)c4ccc(F)cc4Cl)nnc3c2)n1 | - | - | - | 28µM
CC(C)C(=O)N1Cc2ccccc2CC2(CCCCN2Cc2ccncc2)C1 (centres undefined) | - | - | - | -
COC(=O)N1CCn2ncc(C(=O)N3CCOCC3)c2C1 | - | - | - | -
O=C(NCc1ccco1)c1ccc2c(c1)n(Cc1ccc(F)cc1)c(=O)c1ccnn12 | ? | - | ? | 28µM
CCn1ccnc1C1CCN(C(=O)Cn2cccnc2=O)CC1 | - | - | - | ?
CC1(C)SC(=S)N(c2ccccc2)C1/[N+]([O-])=C/c1cccc([N+](=O)[O-])c1 (centres undefined) | . | . | . | -
O=C(Nc1cc2cccc([N+](=O)[O-])c2oc1=O)c1ccc(F)cc1 | . | . | . | -
COCCNC(=O)c1ccc2c(c1)N(C)C(CC(=O)NC(C)C)CO2 (centres undefined) | - | - | - | 20µM
COCCN1C(=O)c2ccccc2C(C(=O)NCCc2ccccc2)C12CCCC2 (centres undefined) | - | - | - | -
CC(=O)N1C[C@@H]2CCCN3CCC[C@@H]([C@H]23)[C@H]1CCCC(=O)NCCCN1CCCCC1 | - | - | - | 25µM
COC(=O)C1=C(C)N=C2SC=C(CC(=O)N3CCCC3)N2C1c1cccc(OC)c1OC (centres undefined) | - | - | - | ?
CNC(=O)c1cc(-c2ccc(N3CCOCC3)cc2)cc2c1OCCN2Cc1cccnc1 | - | - | - | -
O=C1[C@@H]2C[C@@H](CN2Cc2nccs2)Oc2ccccc2N1Cc1ccc(OC(F)(F)F)cc1 | - | - | - | 28.2µM
SMILES | SNCA viab count | IP6K1 inhibitor | SNCA expr inh | KDM5B inhibitor
N#Cc1ccc(-c2c(-c3ccccc3)ncn2CCNc2cccnc2)cc1 | - | - | - | 28.2µM
Cc1noc(C)c1-c1cc2cc(CN(C)C)oc2c(Nc2cccnc2)n1 | - | - | - | 28µM
Cc1noc(-c2ccn3c(CNC(=O)c4ccco4)nnc3c2)n1 | - | - | - | 28.2µM
CN(C)c1ncc2c(n1)CCCC2NC(=O)CN1C(=O)NC(C)(C)C1=O (centres undefined) | - | - | - | ?
Cc1nn(S(=O)(=O)c2ccc(Cl)cc2)c(C)c1S(=O)(=O)N1CCCCCC1 | - | - | - | ?
COCCNC(=O)c1nc(-c2ccc(F)cc2)c2cnccn12 | - | - | - | 31.6µM
O=c1[nH]c(N2CCOCC2)nc2nccc(-c3ccc(OCc4ccccc4)cc3)c12 | . | . | . | -
CC[C@@H]1C(=O)N(C)c2cnc(Nc3ccc(C(=O)NC4CCC(N5CCN(CC6CC6)CC5)CC4)cc3OC)nc2N1C(C)C (some centres undefined) | 30µM! | - | - | .
CC(=O)Nc1ccc(C2(C(=O)N3CCN(c4ccccc4)CC3)CCCCC2)cc1 | - | - | - | -
COc1ccccc1-c1nc(C(=O)NCc2ccc(F)cc2)n2ccncc12 | ? | - | - | 89.1µM
CCCc1nc(C(=O)NC2CCCc3nc(N(C)C)ncc32)cs1 (centres undefined) | - | - | - | 25µM
O=C(Nc1ccccc1)c1nc2c(o1)CCN(Cc1ccc(F)cc1)CC2 | - | - | - | ?
Cn1cnc2cc(-c3ccc(F)cc3)cc(C(=O)NCC3CCOCC3)c21 | - | - | - | 35.5µM
Cc1ccc2oc(=O)c3cc(C(=O)NCCc4ccc(Cl)cc4)sc3c2c1 | - | - | - | -
CN(Cc1ccc(F)cc1)C(=O)C1CCCC1 | - | - | - | -
COc1ccccc1CNc1ncnc2ccc(-c3ccccc3OC)cc12 | - | . | - | .
Cn1ncc2c(C(=O)N3CCOCC3)cc(-c3ccc([S+](C)(=O)[O-])cc3)nc21 | - | - | - | ?
c1cncc(-c2nc3ccncc3[nH]2)c1 | - | - | - | ?
Cc1ccc(S(=O)(=O)N2C[C@@H](F)C[C@H]2C(=O)N2CCc3ccccc3C2)cc1F | - | - | - | -
COc1ccc(-c2c(-c3ccc(OCCN4CCCCC4)cc3O)n[nH]c2C)cc1OC | . | . | . | -
CC(=O)N1CCOc2ccc(CCC(=O)NC(C)Cn3ccc(C)n3)cc2C1 (centres undefined) | -[12.5 µM] | - | 20µM | -
Cc1cn2nc(C(=O)Nc3ccc(N(C)C)cc3)cc2c(N2CCSCC2)n1 | - | - | - | -
CNC(=O)CCn1ncc2cc(OCc3ccccc3-c3ccc(OC)cc3)ccc21 | - | - | - | 31.6µM
Cc1cc2cc(-c3c(C)noc3C)nc(-c3ccccc3)c2o1 | - | - | - | ?
COc1ccccc1-c1cc2c(ccn2C)c(C(=O)NCc2cnccn2)n1 | - | - | - | 32µM
SMILES | SNCA viab count | IP6K1 inhibitor | SNCA expr inh | KDM5B inhibitor
COC(=O)[C@@H]1Cc2ncn(C(C)C)c2CN1C(C)=O | - | - | - | -
Cc1ccc(CN2CCC(CNc3cc(C4CC(O)C4)ncn3)CC2)o1 (centres undefined) | - | - | - | -
O=c1c2nc(Nc3cccc(F)c3)ccc2ncn1Cc1ccccc1 | ? | - | - | ?
COc1ccccc1-c1nc(C(=O)NCc2cccs2)n2ccccc12 | - | - | - | ?
CN1Cc2cccn2CC1CNC(=O)Cc1cccc(F)c1 (centres undefined) | - | - | - | 28µM
COc1ccc(OCC(=O)Nc2ncc(-c3ccc(OC)nc3)c3c2OCC3)cc1 | - | - | - | -
COc1ccc(-c2nccc3c(=O)cc(N4CCOCC4)oc23)cn1 | - | - | - | 35µM

From PubChem
